This passage reports outcome and fluorescence, % of fluorescent control results from PubChem BioAssay (Tox21).

Values without a mark were called inactive. Calls of active or inactive are those of the source. Calls come from the whole dose curve; as a rule, active = well fitted curve in the direction sought with a large enough effect in the repeat runs; inconclusive = weak or mixed curves; inactive = flat fitted curve, though single readings scatter.
% is set by controls: 0 for no effect and ±100 for the full control effect.

The experiment can be described thus: qHTS assay to test for compound auto fluorescence at 460 nm (blue) in HepG2 cells (AID 720687). As to conditions: autofluorescence 405/460 nm, 1 h; series mostly up to 46 µM. The text has this: U.S. Tox21 Program National Center for Advancing Translational Sciences [NCATS] NIH Chemical Genomics Center [NCGC] U.S. Environmental Protection Agency [EPA] National Institutes of Environmental Health Sciences [NIEHS] National Toxicology Program [NTP] U.S. Food and Drug Administration [FDA] Tox21 Assay Overview: Compound auto fluorescence often interferes with screening of the compound library against various biological targets and signaling pathways. Some of these compounds may have fluorophoric properties. Such properties may interfere with the assay outputs resulting in false positives and/or negatives. To decrease such complications and ensure the compound activities are relevant in terms of biological response, the Tox21 10K compound library was screened for auto fluorescence. From the fluorophores used as reporter signals in our screening assays, the auto fluorescence equivalencies of compounds against three fluorophores have been evaluated: Triamterene, Fluorescein and Rose Bengal sodium for blue, green and red fluorescence, respectively. The fluorescence intensities were measured using Excitation/Emission wavelengths at 405/460nm, 485/535nm and 540/590nm for blue, green and red labels, respectively. This assay includes the blue fluorescence data.
Tox21 Assay Protocol Summary: 2,000 HepG2 cells in 5 uL of culture medium (MEM containing 10% FBS) per well were dispensed into black wall/clear bottom 1536-well plates using a Multidrop Combi Dispenser (ThermoFisher Scientific, Waltham, MA). The assay plates were incubated overnight at 37 C to allow cell attachment to the well bottom, followed by the transfer of 23 nL compound or DMSO vehicle by a pintool work station (Kalypsys , San Diego, CA). After the assay plates were incubated for 1 hr at 37 C and 5% CO2, fluorescence intensities in the assay plates were measured by an Envision (PerkinElmer, Shelton, CT) plate reader using three labels for measuring blue, green and red fluorescence at […] 460, 535 and 590 nm respectively.
In general terms: Quantitative high-throughput screening tests each substance at several concentrations.
With `COc1ccc(CCN(C)CCCC(C#N)(c2cc(OC)c(OC)c(OC)c2)C(C)C)cc1OC` (stereo not given), the outcome was inactive.

On to `CCCCCCCCCCCCCCCCC`, for which the compound was classed as inactive.

As to `COc1nc(N)nc2c1ncn2[C@@H]1O[C@H](CO)[C@@H](O)[C@@H]1O`, the call was inactive.

As to `O=[N+]([O-])c1ccc(F)cc1F`, the call was inactive.

For the compound `Cc1ccc(C#N)cc1`, the outcome was inactive.

`CCC(=O)OC(C)c1ccccc1` (stereo not given): the compound was called inactive.

As to `N[C@H](C(=O)O)c1ccc(O)cc1`, the outcome was inactive.

Turning to `CC(C)=CCCC(C)CC(=O)O` (stereo not given), the outcome was inactive.

`CCCCOCCOCCOCCCC`: the result was inactive.

As to `NC(=O)c1ccc(N)cc1`, the compound was called inactive.

Take `CCn1nc(C(=O)O)c(=O)c2cc3c(cc21)OCO3`: the result was inactive.

Consider `OC(CCN1CCCCC1)(c1ccccc1)C1CC2C=CC1C2` (stereo not given), for which the call was inactive.

Turning to `CN1CC(=O)NC1=N`, the compound was classed as inactive.

Consider `CC(C(=O)O)c1ccc(CC2CCCC2=O)cc1` (stereo not given), for which the compound was called inactive.

With `Nc1cc(=O)[nH]c(N)n1`, the call was inactive.

As to `CN(C(=O)c1c(O)c2ccccc2n(C)c1=O)c1ccccc1`, the result was inactive.

On to `CC(=O)Nc1c(I)cc(I)c(C(=O)O)c1I`, for which the compound was called inactive.

Take `CC/C=C\CC/C=C/C(OCC)OCC`: the call was inactive.

With `Nc1c2c(nc3ccccc13)CCCC2O` (stereo not given), the result was inactive.

Take `N[C@H]1CN(c2c(F)cc3c(=O)c(C(=O)O)cn(C4C[C@H]4F)c3c2Cl)CC12CC2` (stereo not given in full): the compound was classed as inactive.

As to `O=c1cc(CO)occ1O`, the call was inactive.

On to `O=C(O)CCCl`, for which the compound was classed as inactive.

Turning to `NC(=O)c1cn(Cc2c(F)cccc2F)nn1`, the compound was classed as inactive.

As for `O=C(O)c1ccccc1OP(=O)(O)O`, the outcome was inactive.

Turning to `C/C=C(\C)C#N`, the call was inactive.

Take `COc1cc(C(=O)N2CCCCCCC2)cc(OC)c1OC`: the result was inactive.

On to `O=C1OC(=O)C2CCCCC12` (stereo not given), for which the compound was classed as inactive.

For `NS(=O)(=O)c1ccccc1Cl`, the compound was called inactive.

Regarding `Cc1[nH]c(=O)c(C#N)cc1-c1ccc2nccn2c1`, the compound was called inactive.

In the case of `NC(=O)COCCN1CCN(C(c2ccccc2)c2ccc(Cl)cc2)CC1` (stereo not given), the outcome was inactive.

Take `CCCCCCCCCCCCCC=O`: the fluorescence, % of fluorescent control is -0.0327% [at 3.72 µM].

For the compound `CCOC(=O)CCC(C)=O`, the compound was classed as inactive.

With `CCOC(=O)C(=O)OCC`, the compound was called inactive.

Take `C[N+](C)(C)CC(O)CC(=O)[O-]` (stereo not given): the outcome was inactive.

Turning to `CC(C)OC(=O)c1ccccc1`, the compound was called inactive.

For `CCCCOCCOCCOCc1cc2c(cc1CCC)OCO2`, the call was inactive.

`CCCCCCCCS(=O)(=O)Cl`: the result was inactive.

`CO/N=C(/C(=O)N[C@@H]1C(=O)N2C(C(=O)OCOC(=O)C(C)(C)C)=C(C)CS[C@H]12)c1csc(N)n1`: the result was inactive.

For the compound `CCOC(=O)CC(C)=O`, the outcome was inactive.

On to `CCc1nccnc1CC`, for which the compound was called inactive.
